Several values for one entry are separate records, joined by “and”; a condition that tells them apart may be missing. Identical values can stand only once. Records with an inconclusive call do not appear. Activity calls are given as the source filed them. Unless noted, calls come from the whole dose curve; as a rule, active = well fitted curve in the direction sought with a large enough effect; inconclusive = small, poorly fitted or top-dose-only effect, or another doubt; inactive = no such curve, though single readings can be large; an effect the other way counts as inactive or inconclusive.

Data on nine compounds can be found in PubChem BioAssay (NCATS).

Assay [1] addresses Mitogen-activated protein kinase 10 (Mus musculus) (UniProt Q61831). Description: JNK3 AlphaScreen Assay (AID 530; active = well fitted curve in either direction with a large enough effect, not every such curve was filed as active;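 note: kinase came from lysate of stimulated human HepG2 cells; signal reports phosphorylation of biotinylated GST-cJun 1-79 at Ser73 with 10 µM ATP; % is set by controls: 0 for no effect and ±100 for the full control effect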). The gist of the method: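 Activity was read by AlphaScreen after JNK3-containing HepG2 lysate (cytokine pre-activated) phosphorylated biotinylated GST-cJun with 10 uM ATP at room temperature. Phospho-Ser73 cJun antibody with Protein-A acceptor beads provided detection.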

Assay [2] can be described thus: Cellular Toxicity (caspase-3) HUV-EC-C (AID 656). The gist of the method: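 Read-out: luminescence proportional to caspase 3/7 activity, measured 20 min after adding Caspase-Glo 3/7 reagent. Cells (HUV-EC-C) had received compound for 16 hr at 37°C. Increases relative to DMSO and 100 uM tamoxifen gave concentration-response AC50 values.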
Assay [3] in a line: Cellular Toxicity (caspase-3) Hek293 (AID 664).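 Note: cells exposed to compound for 16 h at 37 °C before readout.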 The settings on record: HEK293 caspase-3 activation, DMSO = 0%, 100 µM tamoxifen = 100%; at 92.2 µM (top of the series). In a few lines:
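qHTS, HEK293 (human embryonic kidney), 16 h cpd exposure in complete medium. Caspase-3/7 activation = luminescence increase; normalized to DMSO/100 uM tamoxifen; Hill-fit AC50.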

Assay [4] can be described thus: MultiTox-Fluor Cytotoxicity Assay - LYMP1-002 - Live Cells (AID 955).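 Note: cells exposed to compound for 16 hours; % is set by controls: 0 for no effect and ±100 for the full control effect.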 In a few lines: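 Cells were seeded at 2500 per well and incubated 5 hr. Compounds were then added for 16 hr at 37 C, followed by MultiTox-Fluor reagent for 60 min at room temperature and fluorescence reading of viable-cell protease signal.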
Assay [5] in a line: Cell Viability - LYMP1-003 - Assay at 40 hr (AID 964). Note: % is set by controls: 0 for no effect and ±100 for the full control effect; nearly all actives have a fitted effect of over 60% in size. In a few lines: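 Luminescent ATP signal (CellTiter-Glo) served as the viability read-out after 40 hr compound treatment of human lymphoblastoid LYMP1-003 cells at 37 C. Decreases in ATP were fitted with the Hill equation to give AC50.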
Assay [6] in a line: Cell Viability - LYMP2-013 (AID 970). Note: nearly all actives have a fitted effect of over 55% in size. Note: potency is the fitted concentration of half-maximal effect. The gist of the method: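 Cytotoxicity is scored as a concentration-dependent drop in intracellular ATP in human lymphoblastoid cells after 24 hr compound exposure at 37 C. ATP is quantified by luciferase luminescence, and AC50 values come from Hill-equation modeling.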
A short description of assay [7]: Cell Viability - LYMP2-008 (AID 980). Note: nearly all actives have a fitted effect of over 60% in size. Note: potency is the fitted concentration of half-maximal effect. The gist of the method:
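Cells seeded at 2500/well and rested 5 hr at 37 C; compounds added over a concentration range and incubated 24 hr at 37 C; CellTiter-Glo added, 30 min at room temperature; luminescence read and AC50 fitted with Hill model.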

Assay [8] in a line: Cell Viability - LYMP2-010 (AID 981).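 Note: cells exposed to compound for 24 hours at 37 °C; nearly all actives have a fitted effect of over 55% in size.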 Note: potency is the fitted concentration of half-maximal effect. The gist of the method: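 Steps: seed 2500 LYMP2-010 cells per well; incubate 5 hr at 37 C; add compound; incubate 24 hr at 37 C; add CellTiter-Glo, wait 30 min at room temperature; read luminescence. Concentration-response fitted to Hill equation for AC50.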
Assay [9] in a line: Cell Viability - LYMP2-020 (AID 986). Note: nearly all actives have a fitted effect of over 55% in size. Note: potency is the fitted concentration of half-maximal effect. The gist of the method: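 Seed 2500 cells per well and incubate 5 hr at 37 C. Add compounds at a concentration series and incubate 24 hr at 37 C. Add CellTiter-Glo, wait 30 min at RT, read luminescence, and fit a Hill curve for AC50.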
The nature of assay [10]: Cell Viability - LYMP2-022 (AID 987).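 For viability change, negative = cytotoxic: 0% = DMSO alone and full effect = tetraoctylammonium bromide at 92 µM.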 Note: nearly all actives have a fitted effect of over 55% in size. Note: potency is the fitted concentration of half-maximal effect. The gist of the method: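 Cells were seeded at 2500 per well, rested 5 hr at 37 C, and treated with titrated compounds for 24 hr at 37 C. Cellular ATP was then quantified by luciferase luminescence, and AC50 values were derived from Hill-modelled concentration-response curves.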
Assay [11] concerns the target Vitamin D3 receptor (Homo sapiens) (UniProt P11473). Description: qHTS assay for small molecule agonists of vitamin D receptor signaling (AID 588543; calls by dose curve;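 note: 0% = DMSO basal and 100% = reference agonist control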). In a few lines: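 qHTS in agonist mode: compound titrations stimulate a VDR-driven β-lactamase reporter in HEK293T cells over 16 h at 37 °C. Response normalized to 50 nM 1α,25-dihydroxyvitamin D3 = 100%, DMSO = 0%; Hill fitting gives EC50 and maximal response.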

Assay [12] can be described thus: qHTS assay for small molecule agonists of retinoid X receptor alpha signaling (AID 588544). The following applies: HEK293T RXRa-UAS-bla, beta-lactamase reporter, 18 h; 530 nm emission.
Assay [13] deals with Thyroid hormone receptor beta (Homo sapiens) (UniProt P10828). Description: qHTS assay for small molecule antagonists of thyroid hormone receptor beta signaling (AID 588547; active = well fitted inhibition curve with a large enough effect in the signal ratio, with a control signal flat, not every such curve was filed as active; the % refers to the signal ratio;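 note: cells stimulated with 0.4 nM T3 agonist during compound exposure; % is set by controls: 0 for no effect and ±100 for the full control effect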). The settings on record: TR-UAS-bla HEK293, beta-lactamase ratio, antagonist mode, 18 h. The gist of the method: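 TR-UAS-bla GripTite HEK293 cells in 2% charcoal/dextran FBS medium; compounds 0.59 nM to 92 uM with T3 at 0.4nM final, 18 h at 37 C. Beta-lactamase read by CCF4 fluorescence (460/530 nm); Hill fits gave IC50 and efficacy.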
Thyroid hormone receptor beta (Homo sapiens), sequence (P10828 whole entry, looked up): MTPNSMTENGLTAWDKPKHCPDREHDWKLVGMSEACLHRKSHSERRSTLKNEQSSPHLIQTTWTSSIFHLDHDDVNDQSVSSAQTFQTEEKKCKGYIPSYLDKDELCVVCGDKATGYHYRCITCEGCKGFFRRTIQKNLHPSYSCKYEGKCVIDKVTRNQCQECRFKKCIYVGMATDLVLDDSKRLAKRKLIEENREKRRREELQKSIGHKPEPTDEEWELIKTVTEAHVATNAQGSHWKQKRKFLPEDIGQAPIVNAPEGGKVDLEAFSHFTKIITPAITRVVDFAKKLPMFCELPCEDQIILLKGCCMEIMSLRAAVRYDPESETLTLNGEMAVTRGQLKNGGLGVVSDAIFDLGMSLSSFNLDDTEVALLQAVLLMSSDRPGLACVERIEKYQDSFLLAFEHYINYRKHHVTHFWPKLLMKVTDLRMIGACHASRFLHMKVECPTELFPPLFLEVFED

Assay [14] is described as follows: qHTS assay for small molecule disruptors of the mitochondrial membrane potential - 1 hr assay (AID 651754; calls by dose curve; note: nearly all actives have a fitted effect of over 35% in size; note: potency is the fitted concentration of half-maximal effect). In a few lines: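 Loss of mitochondrial potential shifts the cationic dye from red mitochondrial aggregates to green cytoplasmic monomers. Cells (HepG2) are treated with compound for 1 hr before a 30 min dye incubation at 37C.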
Assay [15] has as its target Tumor necrosis factor (Homo sapiens) (UniProt P01375). Description: qHTS assay to identify small molecules that stimulate Tumor Necrosis Factor-alpha (TNF-alpha) secretion (AID 651757; active = well fitted curve in the direction sought with a large enough effect in the signal ratio; the % refers to the signal ratio; note: 0% is about no effect). The gist of the method:
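Human monocytic THP-1 cells are plated, treated with compound and held at 37 C for 17 hrs. Labeled anti-TNF-alpha antibody mixture is then added; after 3 hr at room temperature, TR-FRET signal reports secreted TNF-alpha.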

A short description of assay [16]: Cell Viability - SH-SY5Y (AID 544). Note: potency is the fitted concentration of half-maximal effect. The following applies: SH-SY5Y neuroblastoma cell viability; viability change, negative = cytotoxic: at 92.2 µM (top of the series). In a few lines: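 Cells were plated at 1500 per well and allowed 5 hr at 37 °C. Compounds were added across a concentration range and incubated 40 hr at 37 °C. CellTiter-Glo was added for 20 min at room temperature before luminescence reading.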

Assay [17] can be described thus: Cell Viability - LYMP2-001 (AID 921). Note: nearly all actives have a fitted effect of over 70% in size. Note: potency is the fitted concentration of half-maximal effect. In a few lines:
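qHTS, 1536-well; lymphoblastoid cells, 24 hr compound, 37 C; ATP by CellTiter-Glo, 30 min RT; luminescence; Hill-fit AC50.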

A short description of assay [18]: Cell Viability - LYMP2-019 (AID 973). In a few lines:
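Cytotoxicity is scored as a concentration-dependent drop in cellular ATP after cells (2500/well) receive compound for 24 hr at 37 C. Tetraoctylammonium bromide serves as positive control.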

Assay [19] in a line: Cell Viability - LYMP2-002 (AID 977).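 Note: compound exposure lasted 24 h at 37 °C; plate controls were DMSO only for no effect and 92 µM tetraoctylammonium bromide for full effect.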 In a few lines: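 Human lymphoblastoid cells, 2500/well, complete medium; 5 h 37 C settle; compound 24 h 37 C; CellTiter-Glo, 30 min RT; luminescence. Decrease in ATP = cytotoxicity; AC50 via Hill equation.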
A short description of assay [20]: Cell Viability - LYMP2-016 (AID 984). In a few lines: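 Acute toxicity in a Coriell human lymphoblastoid line is scored as loss of intracellular ATP over 24 h of treatment in complete medium. CellTiter-Glo signal is fitted across concentrations with the Hill equation to give AC50.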

Tumor necrosis factor (Homo sapiens), sequence (P01375 whole entry, looked up): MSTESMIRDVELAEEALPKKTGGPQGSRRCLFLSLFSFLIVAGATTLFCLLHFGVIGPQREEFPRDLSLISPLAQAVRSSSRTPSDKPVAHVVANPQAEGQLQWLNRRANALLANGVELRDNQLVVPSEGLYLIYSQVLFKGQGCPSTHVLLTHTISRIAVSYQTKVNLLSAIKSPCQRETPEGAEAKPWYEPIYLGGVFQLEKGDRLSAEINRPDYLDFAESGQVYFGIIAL
Vitamin D3 receptor (Homo sapiens), sequence (P11473 whole entry, looked up): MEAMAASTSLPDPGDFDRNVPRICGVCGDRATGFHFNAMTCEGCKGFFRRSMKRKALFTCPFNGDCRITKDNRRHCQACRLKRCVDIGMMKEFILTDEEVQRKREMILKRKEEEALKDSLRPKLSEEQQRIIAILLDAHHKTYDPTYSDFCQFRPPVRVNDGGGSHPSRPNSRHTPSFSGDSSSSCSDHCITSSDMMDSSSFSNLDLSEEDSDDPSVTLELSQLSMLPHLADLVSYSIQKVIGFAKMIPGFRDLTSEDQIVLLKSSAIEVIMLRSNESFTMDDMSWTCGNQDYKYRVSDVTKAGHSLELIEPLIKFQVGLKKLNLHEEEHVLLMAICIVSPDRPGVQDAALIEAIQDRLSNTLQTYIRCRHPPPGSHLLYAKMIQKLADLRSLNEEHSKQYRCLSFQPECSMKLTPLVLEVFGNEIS

On to `BrCC(Br)(Br)Br`, for which the Potency entry in [1], in assay [5] and in assay [14] was “inactive” throughout. Further, the result in assay [2], in assay [4], in [11] and in assay [15] was inactive. Further, the caspase-3 activation in assay [3] was 7.98% (inactive). The Potency in [6] is 25.1 µM (active); in [7] it was 39.8 µM (active); in [8], 12.6 µM (active); in [9], 15.8 µM (active); in [10], 7.94 µM (active). The max response in [12] amounted to 19.6%. The activity change % (negative = inhibition) in assay [13] was -15.5% (inactive).

With `COP(=S)(OC)SCn1nnc2ccccc2c1=O`, the Potency result in [1], in assay [17], in assay [5], in assay [6], in assay [18] and in [19] was “inactive” throughout. Besides, the Potency result in [7], in [8], in assay [20], in assay [9] and in assay [10] was “inactive” throughout. In assay [16], the Potency is 15.8 µM (active). Further, the compound was classed as inactive in [2], in assay [4], in [11] and in assay [15]. In assay [3], the caspase-3 activation was 0.18% (inactive). Further, the activity change % (negative = inhibition) in assay [13] is 7.85% (inactive).

For the compound `CN(C)c1ccc(N(C)C)cc1`, the Potency result in assay [1], in [5], in assay [19] and in [14] was “inactive” throughout. Moreover, the viability change, negative = cytotoxic in assay [16] was -98.2% (active). For the same compound, the compound was classed as inactive in assay [2] and in [4]. For the same compound, the caspase-3 activation in assay [3] was -1.04% (inactive). In addition, the figures for the Potency in assay [17], in [8] and in assay [10] were 50.1 µM (active), 50.1 µM (active) and 39.8 µM (active), respectively. In addition, the max response in assay [12] is -11.6%. In [13], the activity change % (negative = inhibition) is -0.335% (inactive).

With `CC[N+](=O)[O-]`, the Potency result in assay [1], in assay [16], in assay [17], in assay [5], in [6] and in [18] was “inactive” throughout. In addition, the Potency result in [19], in [7], in [8], in assay [20], in [9] and in assay [10] was “inactive” each time. In addition, the Potency entry in assay [14] is “inactive”. Besides, the caspase-3 activation in assay [3] is 3.71% (inactive). In addition, the compound was classed as inactive in assay [4], in assay [11] and in [15]. Besides, the max response in assay [12] is -9.1%. Further, the activity change % (negative = inhibition) in assay [13] is -0.712% (inactive).

In the case of `Oc1cc(Cl)cc(Cl)c1`, the Potency result in [1], in [16], in assay [17], in assay [5], in [6] and in assay [18] was “inactive” throughout. The Potency entry in assay [19], in assay [7], in assay [8], in assay [20], in [9] and in assay [10] was “inactive” throughout. In addition, the call in assay [2], in [4], in assay [11] and in assay [15] was inactive. In addition, the caspase-3 activation in [3] was -1.48% (inactive). In addition, the max response in assay [12] is -13.2%. Besides, the activity change % (negative = inhibition) in assay [13] was 11.4% (inactive). In addition, in [14], the Potency was 42.2 µM (active).

Regarding `Nc1ccc(Cc2ccc(N)cc2)cc1`, the Potency result in assay [1], in assay [16], in [6], in [18], in assay [19] and in assay [7] was “inactive” in each case. The Potency result in assay [8], in assay [20] and in assay [14] was “inactive” each time. For the same compound, the call in assay [2], in assay [4] and in assay [11] was inactive. For the same compound, in assay [3], the caspase-3 activation was 0.697% (inactive). Further, in [12], the max response is 7.13%. For the same compound, the activity change % (negative = inhibition) in [13] is 11% (inactive) and -9.43% (inactive).

Take `CC(C)CON=O`: the Potency result in [1], in [16], in assay [17], in [5], in assay [6] and in assay [18] was “inactive” throughout. Besides, the Potency entry in assay [19], in assay [7], in assay [8], in [20], in assay [9] and in assay [10] was “inactive” in each case. Also, in [14], the Potency result was “inactive”. Further, the result in [2], in [11] and in assay [15] was inactive. Besides, in [3], the caspase-3 activation was 0.719% (inactive). Further, the max response in assay [12] amounted to 6.03%.

Regarding `O=C(O)CBr`, the Potency entry in assay [1], in assay [16], in [17], in assay [5], in assay [6] and in assay [18] was “inactive” in each case. Moreover, the Potency entry in assay [19], in assay [7], in assay [8], in assay [20], in [9] and in [10] was “inactive” each time. Moreover, the Potency entry in [14] is “inactive”. Also, the result in assay [2], in [4], in assay [11] and in assay [15] was inactive. Besides, the caspase-3 activation in [3] was 2.72% (inactive). The max response in assay [12] was -13.9%. Also, the activity change % (negative = inhibition) in assay [13] is 11.6% (inactive).

As for `Oc1cccc(Cl)c1`, the Potency entry in assay [1], in assay [16], in [17], in assay [5], in [6] and in [18] was “inactive” each time. Moreover, the Potency result in [19], in assay [7], in assay [8], in assay [20], in assay [9] and in [10] was “inactive” in each case. Further, in [14], the Potency result was “inactive”. For the same compound, the compound was called inactive in [2], in assay [4], in [11] and in assay [15]. Besides, the caspase-3 activation in assay [3] is -0.037% (inactive). In addition, the max response in assay [12] was -0.644%. Besides, the activity change % (negative = inhibition) in [13] was 0.91% (inactive).
